{
  "source": "the supplement of paper PMC8728848",
  "assay_in_all_cases": "glycan array binding signal (z-score within array); higher = stronger binding",
  "settings_in_all_cases": "glycan notation: IUPAC condensed, linker removed",
  "key": {"[1]": {"biological_target": "Gal(b1-4)GlcNAc(b1-6)[Gal(b1-4)GlcNAc(b1-3)]GalNAc", "in_short": "(§1)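 Glycan array binding is given as a within-array Z-score, which can be read as non-binding when negative. The arrays, 3228 of them, came from the Consortium for Functional Glycomics database and were retained only where the protein sequence was available. Z-scores were averaged across arrays of the same protein sequence at different concentrations or buffers and across linkers.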"}, "Gal3S(b1-3)GlcNAc": {"biological_target": "Gal3S(b1-3)GlcNAc", "in_short": "as §1"}, "Gal3S(b1-4)Glc": {"biological_target": "Gal3S(b1-4)Glc", "in_short": "as §1"}, "Gal3S(b1-4)GlcNAc6S": {"biological_target": "Gal3S(b1-4)GlcNAc6S", "in_short": "as §1"}, "Gal6S(b1-4)Glc6S": {"biological_target": "Gal6S(b1-4)Glc6S", "in_short": "as §1"}, "[2]": {"biological_target": "GalNAc(a1-3)GalNAc(a1-3)Gal(a1-4)Gal(b1-4)GlcNAc", "in_short": "as §1"}, "[3]": {"biological_target": "GalNAc(b1-3)Gal(a1-4)Gal(b1-4)GlcNAc(b1-3)Gal(b1-4)Glc", "in_short": "as §1"}, "[4]": {"biological_target": "GlcNAc(b1-2)[GlcNAc(b1-4)]Man(a1-3)[GlcNAc(b1-2)Man(a1-6)]Man(b1-4)GlcNAc(b1-4)GlcNAc", "in_short": "as §1"}, "GlcNAc(b1-3)Gal": {"biological_target": "GlcNAc(b1-3)Gal", "in_short": "as §1"}, "[5]": {"biological_target": "GlcNAc(b1-3)Gal(b1-4)GlcNAc(b1-3)Gal(b1-4)GlcNAc(b1-3)Gal(b1-4)GlcNAc(b1-3)Gal(b1-4)GlcNAc(b1-2)[GlcNAc(b1-3)Gal(b1-4)GlcNAc(b1-3)Gal(b1-4)GlcNAc(b1-3)Gal(b1-4)GlcNAc(b1-3)Gal(b1-4)GlcNAc(b1-6)]Man(a1-6)[GlcNAc(b1-3)Gal(b1-4)GlcNAc(b1-3)Gal(b1-4)GlcNAc(b1-3)Gal(b1-4)GlcNAc(b1-3)Gal(b1-4)GlcNAc(b1-2)Man(a1-3)]Man(b1-4)GlcNAc(b1-4)[Fuc(a1-6)]GlcNAc", "in_short": "as §1"}, "Kdn(a2-3)Gal(b1-4)Glc": {"biological_target": "Kdn(a2-3)Gal(b1-4)Glc", "in_short": "as §1"}, "[6]": {"biological_target": "Man(a1-2)Man(a1-3)[Man(a1-2)Man(a1-6)]Man(a1-6)[Man(a1-2)Man(a1-2)Man(a1-3)]Man", "in_short": "as §1"}, "[7]": {"biological_target": "Man(a1-2)Man(a1-6)[Man(a1-3)]Man(a1-6)[Man(a1-2)Man(a1-2)Man(a1-3)]Man(b1-4)GlcNAc(b1-4)GlcNAc", "in_short": "as §1"}, "[8]": {"biological_target": "Man(a1-3)[Man(a1-6)]Man(a1-6)[Man(a1-2)Man(a1-3)]Man(b1-4)GlcNAc(b1-4)GlcNAc", "in_short": "as §1"}, "[9]": {"biological_target": "Neu5Ac(a2-3)Gal(b1-3)GlcNAc(b1-3)Gal(b1-4)GlcNAc", "in_short": "as §1"}, "[10]": {"biological_target": "Neu5Ac(a2-3)Gal(b1-4)GlcNAc(b1-3)Gal(b1-4)GlcNAc(b1-3)Gal(b1-4)GlcNAc", "in_short": "as §1"}, "[11]": {"biological_target": "Neu5Ac(a2-3)Gal(b1-4)GlcNAc(b1-3)GalNAc", "in_short": "as §1"}, "[12]": {"biological_target": "Neu5Ac(a2-3)[GalNAc(b1-4)]Gal(b1-4)Glc", "in_short": "as §1"}, "[13]": {"biological_target": "Neu5Ac(a2-6)Gal(b1-4)GlcNAc(b1-2)Man(a1-3)[GlcNAc(b1-2)Man(b1-4)GlcNAc(b1-2)Man(a1-6)]Man(b1-4)GlcNAc(b1-4)GlcNAc", "in_short": "as §1"}, "[14]": {"biological_target": "Neu5Ac(a2-6)Gal(b1-4)GlcNAc(b1-2)Man(a1-3)[Neu5Ac(a2-3)Gal(b1-4)GlcNAc(b1-2)Man(a1-6)]Man(b1-4)GlcNAc(b1-4)GlcNAc", "in_short": "as §1"}, "[15]": {"biological_target": "Neu5Ac(a2-6)Gal(b1-4)GlcNAc(b1-2)Man(a1-6)[GlcNAc(b1-2)Man(a1-3)]Man(b1-4)GlcNAc(b1-4)GlcNAc", "in_short": "as §1"}, "[16]": {"biological_target": "Neu5Ac(a2-6)Gal(b1-4)GlcNAc(b1-3)Gal(b1-4)GlcNAc(b1-2)Man(a1-3)[Neu5Ac(a2-6)Gal(b1-4)GlcNAc(b1-3)Gal(b1-4)GlcNAc(b1-2)Man(a1-6)]GalNAc", "in_short": "as §1"}, "[17]": {"biological_target": "Neu5Ac(a2-6)GalNAc(b1-4)GlcNAc6S", "in_short": "as §1"}, "[18]": {"biological_target": "Neu5Ac(a2-6)GlcNAc(b1-4)GlcNAc(b1-4)GlcNAc", "in_short": "as §1"}, "[19]": {"biological_target": "Neu5Gc(a2-8)Neu5Gc(a2-3)Gal(b1-4)GlcNAc(b1-3)Gal(b1-4)GlcNAc", "in_short": "as §1"}},
  "note": "This excerpt belongs to a sample that is enriched for the strongest signals.",
  "data": [
    {"binder": "Gal 9 (Homo sapiens), O00182 (protein) MAFSGSQAPYLSPAVPFSGTIQGGLQDGLQITVNGTVLSSSGTRFAVNFQTGFSGNDIAFHFNPRFEDGGYVVCNTRQNGSWGPEERKTHMPFQKGMPFDLCFLVQSSDFKVMVNGILFVQYFHRVPFHRVDTISVNGSVQLSYISFQNPRTVPVQPAFSTVPFSQPVCFPPRPRGRRQKPPGVWPANPAPITQTVIHTVQSAPGQMFSTPAIPPMMYPHPAYPMPFITTILGGLYPSKSILLSGTVLPSAQRFHINLCSGNHIAFHLNPRFDENAVVRNTQIDNSWGSEERSLPRKMPFVRGQSFSVWILCEAHCLKVAVDGQHLFEYYHRLRNLPTINRLEVGGDIQLTHVQT", "values": [
      {"measurement": "glycan array binding signal (z-score)", "setting": "[1]", "value": -0.275},
      {"measurement": "glycan array binding signal (z-score)", "setting": "Gal3S(b1-3)GlcNAc", "value": 0.996},
      {"measurement": "glycan array binding signal (z-score)", "setting": "Gal3S(b1-4)Glc", "value": -0.132},
      {"measurement": "glycan array binding signal (z-score)", "setting": "Gal3S(b1-4)GlcNAc6S", "value": 4.06},
      {"measurement": "glycan array binding signal (z-score)", "setting": "Gal6S(b1-4)Glc6S", "value": -0.299},
      {"measurement": "glycan array binding signal (z-score)", "setting": "[2]", "value": 0.672},
      {"measurement": "glycan array binding signal (z-score)", "setting": "[3]", "value": -0.036},
      {"measurement": "glycan array binding signal (z-score)", "setting": "[4]", "value": -0.323},
      {"measurement": "glycan array binding signal (z-score)", "setting": "GlcNAc(b1-3)Gal", "value": -0.323},
      {"measurement": "glycan array binding signal (z-score)", "setting": "[5]", "value": 2.32},
      {"measurement": "glycan array binding signal (z-score)", "setting": "Kdn(a2-3)Gal(b1-4)Glc", "value": -0.315},
      {"measurement": "glycan array binding signal (z-score)", "setting": "[6]", "value": -0.311},
      {"measurement": "glycan array binding signal (z-score)", "setting": "[7]", "value": -0.321},
      {"measurement": "glycan array binding signal (z-score)", "setting": "[8]", "value": -0.263},
      {"measurement": "glycan array binding signal (z-score)", "setting": "[9]", "value": 0.431},
      {"measurement": "glycan array binding signal (z-score)", "setting": "[10]", "value": 0.554},
      {"measurement": "glycan array binding signal (z-score)", "setting": "[11]", "value": -0.265},
      {"measurement": "glycan array binding signal (z-score)", "setting": "[12]", "value": -0.302},
      {"measurement": "glycan array binding signal (z-score)", "setting": "[13]", "value": 0.913},
      {"measurement": "glycan array binding signal (z-score)", "setting": "[14]", "value": -0.259},
      {"measurement": "glycan array binding signal (z-score)", "setting": "[15]", "value": -0.323},
      {"measurement": "glycan array binding signal (z-score)", "setting": "[16]", "value": 5.41},
      {"measurement": "glycan array binding signal (z-score)", "setting": "[17]", "value": -0.291},
      {"measurement": "glycan array binding signal (z-score)", "setting": "[18]", "value": -0.318},
      {"measurement": "glycan array binding signal (z-score)", "setting": "[19]", "value": -0.282}
    ]}
  ]
}
